Source: PubChem BioAssay
Active and inactive are the calls of the source.

What was measured:
[1] = test system: Human papillomavirus type 1a protein E7 (residues 44-93); assay: HPV1a E7 fragment binders on microarrays, primary screen, biochemical, small-molecule microarray, residues 44-93, 635 nm fluorescence (AID 1108); conditions: small-molecule microarray binding, fluorescence 635 nm; higher = more signal;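 also: E7 fragment applied at 1 µg/mL in TBST for 1 h at 4 C; score combines spot fluorescence with its signal to noise ratio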
[2] = modulators of HCV replicon luciferase signal, primary screen, HCV replication inhibitor project, Huh7 cells, luciferase reporter (AID 1109); conditions: 48 h, higher = more signal;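 also: huh7 hepatoma cells harbouring a luciferase neomycin HCV replicon reporter; luciferase luminescence as measure of HCV replicon replication; test concentration not given here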
[3] = biological target: Left-right determination factor 2 (Homo sapiens) (UniProt O00292); assay: LEFTY2 binders on small-molecule microarrays, primary screen, biochemical, small-molecule microarray, 635 nm fluorescence scan (AID 1110); conditions: LEFTY2 binding, higher = more signal
Sequence of Left-right determination factor 2 (Homo sapiens) (O00292 whole entry, looked up): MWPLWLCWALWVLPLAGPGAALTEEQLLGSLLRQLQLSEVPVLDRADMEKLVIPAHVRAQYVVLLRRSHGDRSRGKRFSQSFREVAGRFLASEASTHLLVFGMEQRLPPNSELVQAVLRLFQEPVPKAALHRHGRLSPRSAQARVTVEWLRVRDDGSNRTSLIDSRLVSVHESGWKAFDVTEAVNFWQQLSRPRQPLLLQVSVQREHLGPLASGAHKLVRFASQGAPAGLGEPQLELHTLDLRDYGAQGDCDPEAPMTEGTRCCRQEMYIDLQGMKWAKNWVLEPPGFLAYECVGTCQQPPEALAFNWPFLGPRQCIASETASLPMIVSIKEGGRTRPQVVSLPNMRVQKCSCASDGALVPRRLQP

[4] = biological target: Calmodulin-1 (Homo sapiens) (UniProt P0DP23); assay: CALM1 binders on microarrays, EGTA buffer, profiling panel, biochemical, small-molecule microarray, Cy5-labelled CALM1 (AID 1111); conditions: Cy5-CALM1 binding fluorescence, higher = more signal;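 also: labelled calmodulin applied in Tris saline Tween buffer holding calcium plus EGTA and DTT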
[5] = biological target: Calmodulin-1 (Homo sapiens) (UniProt P0DP23); assay: calcium-bound CALM1 binders on microarrays, profiling panel, artefact control for SMM control-protein annotation, biochemical, small-molecule microarray, Cy5-labelled CALM1, plus calcium (AID 1112); conditions: Cy5-CALM1 binding fluorescence, higher = more signal;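 also: score merges spot fluorescence with signal to noise from triplicate slides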
[6] = small-molecule microarray binders of probe aWnt5a, primary screen, biochemical, biotinylated probe, 635/667 nm fluorescence (AID 1113); conditions: higher = more signal;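 also: score merges 667 nm fluorescence intensity with signal-to-noise per printed feature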
[7] = small-molecule microarray binders of probe aShh, primary screen, biochemical, biotinylated probe, 635/667 nm fluorescence (AID 1114); conditions: higher = more signal;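 also: probe is biotin-labelled aShh protein from a stem cell growth factor screen; measures binding of labelled protein to compounds printed on the slide; score merges feature fluorescence at 667 nm with signal-to-noise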
[8] = small-molecule microarray binders of probe aNog, primary screen, biochemical, biotinylated probe, 635/667 nm fluorescence (AID 1115); conditions: higher = more signal;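 also: probe is biotinylated aNog protein used at 0.15 µg/mL for 1 h at 4 C; z-score combines 667 nm fluorescence of each spot with its signal to noise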
[9] = biological target: Torsin-1A-interacting protein 1 (Homo sapiens) (UniProt Q5JTV8); assay: LAP1 binders from COS7 cell lysate, primary screen, small-molecule microarray, 635/667 nm fluorescence (AID 1116); conditions: COS7-hLAP1 lysate binding, 635 nm fluorescence, higher = more signal
Sequence of Torsin-1A-interacting protein 1 (Homo sapiens) (Q5JTV8 whole entry, looked up): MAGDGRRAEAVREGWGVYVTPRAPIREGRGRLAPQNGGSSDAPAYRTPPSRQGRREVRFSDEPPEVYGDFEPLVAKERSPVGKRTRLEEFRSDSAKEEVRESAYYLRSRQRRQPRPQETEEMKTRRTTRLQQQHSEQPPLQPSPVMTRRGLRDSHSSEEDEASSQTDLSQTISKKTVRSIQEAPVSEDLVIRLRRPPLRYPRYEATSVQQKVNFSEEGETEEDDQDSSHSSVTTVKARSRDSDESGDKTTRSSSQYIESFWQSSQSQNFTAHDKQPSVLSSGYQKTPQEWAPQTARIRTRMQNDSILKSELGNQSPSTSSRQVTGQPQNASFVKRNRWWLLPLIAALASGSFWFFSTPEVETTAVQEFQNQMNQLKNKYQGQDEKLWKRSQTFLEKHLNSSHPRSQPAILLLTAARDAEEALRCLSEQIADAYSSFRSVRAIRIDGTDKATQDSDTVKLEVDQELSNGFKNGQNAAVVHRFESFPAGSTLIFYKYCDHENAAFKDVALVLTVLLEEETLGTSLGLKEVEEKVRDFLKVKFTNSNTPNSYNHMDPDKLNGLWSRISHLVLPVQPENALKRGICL

[10] = biological target: Alpha-bungarotoxin (Bungarus multicinctus) (UniProt P60615); assay: alpha-bungarotoxin binders on microarray, profiling panel, artefact control for SMM control protein annotation, biochemical, small-molecule microarray, Alexa647 label, 635/667 nm fluorescence (AID 1117); conditions: alpha-BTX-A647 binding fluorescence, higher = more signal
Sequence of Alpha-bungarotoxin (Bungarus multicinctus) (P60615 whole entry, looked up): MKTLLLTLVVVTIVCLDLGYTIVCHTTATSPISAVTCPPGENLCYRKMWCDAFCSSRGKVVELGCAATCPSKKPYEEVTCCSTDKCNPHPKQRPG

Albumin (Bos taurus) = Albumin (Bos taurus) (UniProt P02769); assay: bovine serum albumin binders on microarray, profiling panel, artefact control for SMM control protein annotation, biochemical, small-molecule microarray, Alexa647 label, 635/667 nm fluorescence (AID 1118); conditions: BSA-A647 binding, fluorescence 635 nm, higher = more signal;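 also: score merges 667 nm emission intensity and signal-to-noise per printed compound spot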
Sequence of Albumin (Bos taurus) (P02769 whole entry, looked up): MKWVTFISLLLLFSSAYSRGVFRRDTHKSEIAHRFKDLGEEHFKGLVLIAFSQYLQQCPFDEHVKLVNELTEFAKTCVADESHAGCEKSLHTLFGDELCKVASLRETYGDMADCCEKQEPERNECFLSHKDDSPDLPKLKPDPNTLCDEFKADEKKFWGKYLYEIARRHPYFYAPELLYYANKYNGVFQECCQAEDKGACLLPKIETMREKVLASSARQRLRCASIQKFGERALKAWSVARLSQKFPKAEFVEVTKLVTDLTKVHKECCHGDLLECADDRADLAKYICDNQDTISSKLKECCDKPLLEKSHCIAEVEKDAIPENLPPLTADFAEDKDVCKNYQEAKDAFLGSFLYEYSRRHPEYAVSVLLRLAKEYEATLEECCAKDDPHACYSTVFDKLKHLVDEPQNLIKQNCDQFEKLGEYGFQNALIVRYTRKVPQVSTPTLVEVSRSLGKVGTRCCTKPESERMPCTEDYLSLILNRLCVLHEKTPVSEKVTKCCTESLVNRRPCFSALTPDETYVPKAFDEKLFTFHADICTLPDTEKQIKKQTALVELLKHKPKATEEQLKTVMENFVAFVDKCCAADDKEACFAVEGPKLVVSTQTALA

[11] = small-molecule microarray binders of probe aXIP, primary screen, biochemical, NeuroSMM set, 635/667 nm fluorescence (AID 1119); conditions: higher = more signal, called active from +8 up or from −8 down;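 also: probe is the protein aXip251-270 applied at 1 µg/mL to compound-printed slides; binding of probe to printed compounds measured as 667 nm fluorescence plus signal to noise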
[12] = small-molecule binders of probe aNOTCH3, primary screen, biochemical, small-molecule microarray, 635/667 nm fluorescence (AID 1120); conditions: higher = more signal;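 also: probe is a biotin-tagged antibody raised against NOTCH3 rather than NOTCH3 protein; score merges spot fluorescence near 667 nm with spot signal to noise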
[13] = small-molecule binders of probe aNOTCH2, primary screen, biochemical, small-molecule microarray, 635/667 nm fluorescence (AID 1121); conditions: higher = more signal;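 also: score merges feature fluorescence read at 667 nm with its signal to noise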
[14] = biological target: Carbonic anhydrase 2 (Homo sapiens) (UniProt P00918); assay: CAII small-molecule binders, profiling panel, biochemical, small-molecule microarray, Alexa647-labelled CAII (AID 1122); conditions: CAII-A647 binding fluorescence, higher = more signal
[15] = COS7 lysate on small-molecule microarray, probe aHis, 635 nm (AID 1123); conditions: COS7 cell lysate, fluorescence, higher = more signal;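 also: z-score combines 667nm fluorescence intensity with signal-to-noise per printed compound spot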
[16] = compound binding in COS7 lysate, probe aLAP1, primary screen, cell lysate, small-molecule microarray (AID 1124); conditions: probe aLAP1, fluorescence, higher = more signal;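 also: lysate comes from COS7 cells expressing LAP1 and is applied at 0.3 µg/mL; score merges spot fluorescence near 667 nm with signal-to-noise over triplicate slides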
Sam68 (KHDRBS1) = assay: Sam68 small-molecule binders, primary screen, biochemical, small-molecule microarray, 635 nm fluorescence (AID 1125); conditions: small-molecule microarray binding, higher = more signal;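 also: score merges 667 nm channel intensity with signal to noise over triplicate slides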
[17] = test system: Chordin-like protein 2 (CHRDL2); assay: CHRDL2 small-molecule binders, primary screen, biochemical, small-molecule microarray, 635 nm fluorescence (AID 1126); conditions: small-molecule microarray binding, fluorescence 635 nm; higher = more signal;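 also: printed compound slides probed with Chrdl2 protein at 4 µg/mL for 1 h at 4 C; score merges 667 nm emission intensity with signal to noise over three replicate slides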
[18] = biological target: Concanavalin-A (Canavalia ensiformis) (UniProt P02866); assay: ConA small-molecule binders, primary screen, artefact control for SMM control protein annotation, biochemical, small-molecule microarray, Alexa647 label, 635 nm (AID 1127); conditions: ConA-A647 binding fluorescence, higher = more signal;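 also: z combines 667 nm emission intensity with signal-to-noise across three replicate slides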
Sequence of Concanavalin-A (Canavalia ensiformis) (P02866 whole entry, looked up): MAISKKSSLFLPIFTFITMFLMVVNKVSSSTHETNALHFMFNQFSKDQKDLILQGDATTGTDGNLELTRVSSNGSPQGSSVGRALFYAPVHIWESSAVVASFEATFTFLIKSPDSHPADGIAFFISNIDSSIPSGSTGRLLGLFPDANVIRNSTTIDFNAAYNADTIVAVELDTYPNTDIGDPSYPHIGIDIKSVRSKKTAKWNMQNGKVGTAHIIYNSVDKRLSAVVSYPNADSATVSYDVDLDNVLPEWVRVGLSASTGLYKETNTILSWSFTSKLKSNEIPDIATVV

SMILES | composite z-score [1] | z-score [2] | composite z-score [3] | composite z-score [4] | composite z-score [5] | composite z-score [6] | composite z-score [7] | composite z-score [8] | composite z-score [9] | composite z-score [10] | composite z-score (Albumin (Bos taurus)) | composite Z-score [11] | composite z-score [12] | composite z-score [13] | composite z-score [14] | composite z-score [15] | composite z-score [16] | composite z-score (Sam68 (KHDRBS1)) | composite z-score [17] | composite z-score [18]
O=C1[C@H]2[C@H]3[C@H](O)[C@H](O)CC(=NOC[C@@H](O)COCc4ccco4)[C@H]3CC[C@H]2C(=O)N1Cc1ccc2c(c1)OCO2 | -0.532 | -0.385 | 1.37 | -1.37 | -2.03 | -0.119 | -0.349 | -0.278 | 0.13 | -0.147 | -0.244 | -0.377 (inactive) | -0.29 | -0.17 | -0.441 | -0.385 | 0.311 | 0.0595 | 1.49 | -1.26
O=C1[C@H]2[C@H]3[C@H](O)[C@H](O)CC(=NO[C@@H]4O[C@H](CO)[C@@H](O)[C@H](O)[C@H]4O)[C@H]3CC[C@H]2C(=O)N1Cc1ccccc1 | 0.386 | 0.322 | 0.652 | -0.058 | -0.534 | 0.0044 | -0.209 | 0.124 | 0.135 | 0.784 | -0.258 | -0.304 (inactive) | 0.0145 | -0.127 | -0.457 | 0.904 | 0.0052 | 1.32 | -0.564 | 0.0723
O=C1[C@H]2[C@H]3[C@H](O)[C@H](O)CC(=NOCc4ccccc4)[C@@H]3CC[C@H]2C(=O)N1C1CCCCC1 | 0.422 | -1.11 | -0.102 | -0.161 | -0.408 | -0.206 | -0.265 | -0.169 | 0.467 | -0.0059 | 0.0567 | -0.718 (inactive) | -0.0903 | -0.196 | 0.539 | 0.737 | -0.785 | 0.357 | -0.142 | -0.0593
COc1cccc([C@@H]2Oc3ccc(Br)cc3C(=O)[C@H]2O)c1 | 0.0288 | 3.55 | 0.171 | 0.042 | -0.246 | -0.124 | -0.243 | -0.257 | 0.43 | 0.599 | 0.705 | 0.38 (inactive) | -0.0111 | -0.084 | 0.439 | 0.599 | 0.214 | 0.26 | 0.432 | 1.11
O=C1C2C=CC(C(O)c3ccc([N+](=O)[O-])cc3)N(Nc3ccc([N+](=O)[O-])cc3)C2C(=O)N1c1ccccc1 (stereo not given) | 1.47 | -0.74 | 0.179 | 2.01 | 0.757 | 0.152 | 0.0796 | 0.0473 | 1.3 | 2.8 | 0.921 | 0.373 (inactive) | 0.351 | 0.0518 | 0.661 | 2.71 | 0.789 | 1.29 | -0.256 | 1.19
CC(=O)C[C@H](O)[C@@H](NC(=O)OC(C)(C)C)C(C)C | -2.43 | 0.479 | -0.319 | -0.292 | -0.327 | -0.203 | 0.0121 | -0.0926 | -0.547 | 0.0557 | -0.587 | -0.24 (inactive) | -0.0903 | -0.14 | -0.424 | -0.336 | -0.286 | -1.8 | -0.405 | -0.385
CC(C)c1ccc(NN2C(C(O)c3ccc4c(c3)OCO4)C=CC3C(=O)N(c4ccccc4)C(=O)C32)cc1 (stereo not given) | 0.688 | 1.11 | 0.168 | 2.56 | 1.28 | 0.0775 | 0.108 | 2.13 | 2.2 | 1.92 | 1 | 0.491 (inactive) | 0.166 | -0.0267 | 0.564 | 2.6 | 0.738 | 1.29 | -0.0586 | 1.18
CC(C)=NOCc1cccc(-c2cc(-c3ccccc3)no2)c1 | 0.332 | -0.149 | 0.71 | 0.0463 | -0.823 | -0.0874 | 0.0952 | -0.161 | 0.237 | 0.553 | -0.0583 | 0.123 (inactive) | 0.062 | -0.203 | 0.257 | 0.686 | 0.0499 | 1 | 0.564 | 1.02
O=C1C[C@@H](O)[C@@H](O)[C@@H]2[C@@H]3C(=O)N(c4cccc(Oc5ccccc5)c4)C(=O)[C@@H]3CC[C@@H]12 | 0.994 | -0.197 | 0.962 | 0.77 | -0.261 | -0.0327 | -0.206 | -0.4 | 0.613 | 0.106 | 0.164 | -0.397 (inactive) | 0.0496 | 0.0364 | 0.285 | 0.625 | 0.318 | 1.03 | 0.364 | 0.899
C=C(/C(=C/C[C@H](OC(=O)c1ccncc1)c1ccc(OCCO)cc1)c1cnc2ccccc2c1)C(C)C | 1.31 | -2.01 | 1.06 | 0.0481 | -0.708 | 0.0324 | 0.13 | -0.338 | 2.24 | 1.67 | 0.139 | 0.184 (inactive) | 0.173 | -0.118 | 0.946 | 0.118 | 0.62 | 1.32 | 1.14 | 1.16
CO[C@H]1COC(=O)[C@H](C)NC(=O)[C@@H](C)COC(=O)CC=C[C@@H]1C | -0.0574 | -0.504 | 0.348 | -0.239 | -0.514 | 0.0502 | 0.432 | 0.131 | 0.687 | 0.53 | -0.331 | 0.0462 (inactive) | -0.0391 | -0.192 | -0.336 | -0.851 | -0.0193 | 0.41 | 0.858 | 0.303
COCCOC(=O)N1C(=O)[C@@]2(c3cc(C#CCNC(N)=O)ccc31)[C@H](c1ccc(O)cc1)N1[C@H](c3ccccc3)[C@H](c3ccccc3)OC(=O)[C@H]1[C@@H]2C(=O)N1CCCCCCC1 | 1.13 | -0.768 | 0.817 | -0.0989 | -0.218 | -0.0718 | 0.108 | -0.559 | 0.774 | 0.413 | -0.466 | -0.624 (inactive) | 0.207 | -0.108 | 0.244 | 0.734 | 0.382 | 1.3 | 1.15 | 0.615
